This passage reports binding signal results from publication PMC7862700, “An all-to-all approach to the identification of sequence-specific readers for epigenetic DNA modifications on cytosine”.

What all share (assay): DAPPL (digital affinity profiling via proximity ligation, sequencing); 10 mM Tris-HCl pH 7.5, 50 mM NaCl, 1 mM DTT, 4% glycerol, room temperature, 30 min; GST-TFs on glutathione beads, 16-mer random dsDNA library, 0.1% formaldehyde crosslink after washing; high values mean tight binding
In one assay the target is T1, FLI1 (Homo sapiens, UniProt Q01543 1-452).
T1 sequence: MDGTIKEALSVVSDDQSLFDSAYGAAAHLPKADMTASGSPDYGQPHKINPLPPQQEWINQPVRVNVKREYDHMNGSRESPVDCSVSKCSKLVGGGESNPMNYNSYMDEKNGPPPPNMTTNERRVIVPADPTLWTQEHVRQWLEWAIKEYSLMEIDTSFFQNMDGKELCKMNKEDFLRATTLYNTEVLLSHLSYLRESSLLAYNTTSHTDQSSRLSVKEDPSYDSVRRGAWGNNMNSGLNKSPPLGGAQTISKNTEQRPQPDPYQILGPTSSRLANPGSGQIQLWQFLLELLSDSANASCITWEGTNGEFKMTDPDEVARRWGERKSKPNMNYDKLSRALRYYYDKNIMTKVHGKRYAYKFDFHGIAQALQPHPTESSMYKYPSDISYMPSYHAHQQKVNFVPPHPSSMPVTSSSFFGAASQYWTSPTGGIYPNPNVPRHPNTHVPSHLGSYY
Particulars: protein: recombinant; tags: N-terminal GST; dsDNA, one strand shown. In a few lines: (§1)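 Human transcription factors were made in yeast as GST fusions, captured on glutathione beads and barcoded with DNA. With a tag-only sample included, the pool was incubated with 200 nmole of a random double-stranded 16-mer DNA library in Tris/NaCl/DTT/glycerol buffer at room temperature for 30 min, then crosslinked with 0.1% formaldehyde after washing, ligated by proximity, amplified and sequenced. For binding signal, each hexamer's read frequency for a factor is divided by its frequency for the tag-only sample.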

The target in a further assay is T2, ELK1 (Homo sapiens, UniProt P19419 1-428).
T2 sequence: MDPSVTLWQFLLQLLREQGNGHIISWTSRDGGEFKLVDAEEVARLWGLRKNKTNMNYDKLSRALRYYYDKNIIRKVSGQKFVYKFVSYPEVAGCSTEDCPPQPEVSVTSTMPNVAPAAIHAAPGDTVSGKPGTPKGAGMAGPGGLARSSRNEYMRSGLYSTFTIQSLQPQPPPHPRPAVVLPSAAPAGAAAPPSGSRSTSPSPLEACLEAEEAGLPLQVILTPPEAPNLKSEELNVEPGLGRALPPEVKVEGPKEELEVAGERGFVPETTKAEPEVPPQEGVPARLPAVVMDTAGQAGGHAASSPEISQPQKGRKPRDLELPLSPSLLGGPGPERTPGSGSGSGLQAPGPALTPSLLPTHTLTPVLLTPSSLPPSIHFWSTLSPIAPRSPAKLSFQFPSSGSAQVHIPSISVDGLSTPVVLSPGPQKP
The settings on record: protein: recombinant; tags: N-terminal GST; dsDNA, one strand shown. In a few lines: as §1

The next assay deals with T3, GABPA (Homo sapiens, UniProt Q06546 1-454).
T3 sequence: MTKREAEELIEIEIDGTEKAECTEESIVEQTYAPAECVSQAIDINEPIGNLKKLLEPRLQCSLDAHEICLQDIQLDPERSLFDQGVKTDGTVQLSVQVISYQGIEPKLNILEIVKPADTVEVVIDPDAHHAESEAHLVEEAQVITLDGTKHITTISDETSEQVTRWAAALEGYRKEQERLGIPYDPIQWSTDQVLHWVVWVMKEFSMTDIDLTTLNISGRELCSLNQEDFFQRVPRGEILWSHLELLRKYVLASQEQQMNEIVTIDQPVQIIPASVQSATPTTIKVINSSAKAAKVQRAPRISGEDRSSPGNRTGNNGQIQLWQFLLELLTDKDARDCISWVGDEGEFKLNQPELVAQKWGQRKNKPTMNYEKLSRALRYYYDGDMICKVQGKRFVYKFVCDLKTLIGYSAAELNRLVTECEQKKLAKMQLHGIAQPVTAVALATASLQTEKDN
Particulars: protein: recombinant; tags: N-terminal GST; dsDNA, one strand shown. In a few lines:
as §1

The target in another assay is T4, ERG (Homo sapiens, UniProt P11308 1-479).
T4 sequence: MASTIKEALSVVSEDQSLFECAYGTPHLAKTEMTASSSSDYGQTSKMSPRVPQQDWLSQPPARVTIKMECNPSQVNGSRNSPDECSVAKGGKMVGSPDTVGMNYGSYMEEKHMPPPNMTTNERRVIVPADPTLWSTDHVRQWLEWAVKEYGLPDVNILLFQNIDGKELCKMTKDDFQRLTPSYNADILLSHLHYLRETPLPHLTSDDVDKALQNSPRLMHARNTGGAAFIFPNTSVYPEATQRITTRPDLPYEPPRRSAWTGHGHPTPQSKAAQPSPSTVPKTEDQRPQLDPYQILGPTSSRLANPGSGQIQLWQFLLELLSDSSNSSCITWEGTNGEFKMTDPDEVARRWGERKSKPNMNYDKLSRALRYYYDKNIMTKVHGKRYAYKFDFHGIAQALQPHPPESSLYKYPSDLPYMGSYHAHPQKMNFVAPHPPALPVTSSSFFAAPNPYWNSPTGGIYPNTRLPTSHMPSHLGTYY
The settings on record: protein: recombinant; tags: N-terminal GST; dsDNA, one strand shown. The essentials: as §1

A further assay concerns the target ELF1 (Homo sapiens, UniProt P32519 1-619). The settings on record: protein: recombinant; tags: N-terminal GST; dsDNA, one strand shown. The essentials: as §1
The next assay addresses T5, EHF (Homo sapiens, UniProt Q9NZC4 1-300).
T5 sequence: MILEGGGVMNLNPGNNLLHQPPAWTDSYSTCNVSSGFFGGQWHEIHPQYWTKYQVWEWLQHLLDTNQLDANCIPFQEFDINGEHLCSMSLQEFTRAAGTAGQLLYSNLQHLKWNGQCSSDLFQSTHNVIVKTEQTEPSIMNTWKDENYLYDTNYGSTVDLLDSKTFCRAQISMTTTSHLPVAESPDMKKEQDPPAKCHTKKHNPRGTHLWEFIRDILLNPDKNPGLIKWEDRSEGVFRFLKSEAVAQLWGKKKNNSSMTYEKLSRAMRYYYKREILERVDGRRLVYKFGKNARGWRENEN
Particulars: protein: recombinant; tags: N-terminal GST; dsDNA, one strand shown. In a few lines: as §1

Another assay concerns the target SPI1 (Homo sapiens, UniProt P17947 1-270). Particulars: protein: recombinant; tags: N-terminal GST; dsDNA, one strand shown. In a few lines: as §1
The next assay concerns the target SPIB (Homo sapiens, UniProt Q01892 1-262). Particulars: protein: recombinant; tags: N-terminal GST; dsDNA, one strand shown. The essentials:
as §1

Another assay addresses T6, ELK3 (Homo sapiens, UniProt P41970 1-407).
T6 sequence: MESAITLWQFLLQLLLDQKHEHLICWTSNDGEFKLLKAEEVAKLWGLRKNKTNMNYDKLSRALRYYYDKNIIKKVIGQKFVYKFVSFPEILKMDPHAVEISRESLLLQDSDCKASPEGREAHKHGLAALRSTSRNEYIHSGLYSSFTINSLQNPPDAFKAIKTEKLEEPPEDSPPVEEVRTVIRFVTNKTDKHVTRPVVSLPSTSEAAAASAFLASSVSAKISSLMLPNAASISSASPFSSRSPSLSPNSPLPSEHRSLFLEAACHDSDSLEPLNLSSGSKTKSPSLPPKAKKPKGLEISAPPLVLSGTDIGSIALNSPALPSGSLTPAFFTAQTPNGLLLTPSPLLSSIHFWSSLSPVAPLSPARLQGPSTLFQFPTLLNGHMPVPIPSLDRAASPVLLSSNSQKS
The settings on record: protein: recombinant; tags: N-terminal GST; dsDNA, one strand shown. In a few lines:
as §1

The next assay concerns the target T7, FEV (Homo sapiens, UniProt Q99581 1-238).
T7 sequence: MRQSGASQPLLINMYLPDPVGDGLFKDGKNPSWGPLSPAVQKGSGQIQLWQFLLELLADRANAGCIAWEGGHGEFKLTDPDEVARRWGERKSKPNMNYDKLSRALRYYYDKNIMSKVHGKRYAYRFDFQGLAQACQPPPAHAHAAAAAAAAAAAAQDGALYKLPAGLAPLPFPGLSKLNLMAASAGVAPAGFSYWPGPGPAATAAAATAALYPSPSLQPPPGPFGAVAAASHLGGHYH
Particulars: protein: recombinant; tags: N-terminal GST; dsDNA, one strand shown. The essentials: as §1

For a further assay, the target named is ETV5 (Homo sapiens, UniProt P41161 1-510). The settings on record: protein: recombinant; tags: N-terminal GST; dsDNA, one strand shown. In a few lines:
as §1

Another assay concerns the target HSF1 (Homo sapiens, UniProt Q00613 1-529). Particulars: protein: recombinant; tags: N-terminal GST; chain copies: 3; dsDNA, one strand shown. The essentials: as §1
In the next assay the target is T8, SPIC (Homo sapiens, UniProt Q8N5J4 1-248).
T8 sequence: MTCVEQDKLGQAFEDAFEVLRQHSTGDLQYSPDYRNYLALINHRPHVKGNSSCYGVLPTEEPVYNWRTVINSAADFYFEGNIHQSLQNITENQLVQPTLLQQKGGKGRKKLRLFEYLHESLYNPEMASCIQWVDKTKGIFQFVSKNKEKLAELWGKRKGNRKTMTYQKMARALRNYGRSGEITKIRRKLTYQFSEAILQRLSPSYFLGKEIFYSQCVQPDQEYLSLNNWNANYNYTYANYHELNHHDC
Particulars: protein: recombinant; tags: N-terminal GST; dsDNA, one strand shown. In a few lines:
as §1

For a further assay, the target named is ELF4 (Homo sapiens, UniProt Q99607 1-663). Particulars: protein: recombinant; tags: N-terminal GST; dsDNA, one strand shown. The essentials: as §1
The next assay addresses T9, ELK4 (Homo sapiens, UniProt P28324-2 1-405).
T9 sequence: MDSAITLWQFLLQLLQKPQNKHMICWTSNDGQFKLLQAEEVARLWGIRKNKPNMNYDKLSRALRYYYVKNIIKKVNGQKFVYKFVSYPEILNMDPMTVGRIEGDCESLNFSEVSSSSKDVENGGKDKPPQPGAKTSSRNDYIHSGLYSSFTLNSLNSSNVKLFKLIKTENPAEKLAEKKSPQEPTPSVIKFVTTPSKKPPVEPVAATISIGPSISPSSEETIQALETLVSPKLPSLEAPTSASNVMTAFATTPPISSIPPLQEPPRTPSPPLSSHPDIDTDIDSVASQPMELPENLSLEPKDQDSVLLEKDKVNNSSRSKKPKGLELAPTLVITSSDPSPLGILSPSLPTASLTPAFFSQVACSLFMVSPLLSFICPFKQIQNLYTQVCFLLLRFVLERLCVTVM
Particulars: protein: recombinant; tags: N-terminal GST; dsDNA, one strand shown. In a few lines:
as §1

The target of the next assay is T10, ETV2 (Homo sapiens, UniProt O00321 1-342).
T10 sequence: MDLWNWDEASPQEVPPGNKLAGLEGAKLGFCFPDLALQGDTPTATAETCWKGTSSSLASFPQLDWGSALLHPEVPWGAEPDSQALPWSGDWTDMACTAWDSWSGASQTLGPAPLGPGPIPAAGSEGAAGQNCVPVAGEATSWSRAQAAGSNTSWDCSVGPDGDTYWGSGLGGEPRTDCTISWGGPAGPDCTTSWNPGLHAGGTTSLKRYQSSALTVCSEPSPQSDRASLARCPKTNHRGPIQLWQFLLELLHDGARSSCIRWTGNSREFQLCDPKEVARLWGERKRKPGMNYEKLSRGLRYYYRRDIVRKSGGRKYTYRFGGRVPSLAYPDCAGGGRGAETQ
Particulars: protein: recombinant; tags: N-terminal GST; dsDNA, one strand shown. The essentials: as §1

The next assay addresses T11, ELF3 (Homo sapiens, UniProt P78545 1-371).
T11 sequence: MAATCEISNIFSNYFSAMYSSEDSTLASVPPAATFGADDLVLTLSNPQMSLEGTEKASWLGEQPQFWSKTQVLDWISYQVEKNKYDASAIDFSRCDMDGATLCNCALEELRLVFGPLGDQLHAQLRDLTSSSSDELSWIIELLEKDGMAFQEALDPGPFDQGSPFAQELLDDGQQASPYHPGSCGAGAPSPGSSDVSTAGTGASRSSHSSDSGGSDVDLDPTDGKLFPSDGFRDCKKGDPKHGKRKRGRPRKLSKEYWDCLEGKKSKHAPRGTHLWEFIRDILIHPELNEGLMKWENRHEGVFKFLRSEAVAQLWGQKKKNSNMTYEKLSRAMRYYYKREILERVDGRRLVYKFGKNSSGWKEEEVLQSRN
The settings on record: protein: recombinant; tags: N-terminal GST; dsDNA, one strand shown. In a few lines:
as §1

A further assay addresses ETV1 (Homo sapiens, UniProt P50549 1-477). The settings on record: protein: recombinant; tags: N-terminal GST; dsDNA, one strand shown. In a few lines: as §1

Sequence of ELF4 (Q99607 whole entry): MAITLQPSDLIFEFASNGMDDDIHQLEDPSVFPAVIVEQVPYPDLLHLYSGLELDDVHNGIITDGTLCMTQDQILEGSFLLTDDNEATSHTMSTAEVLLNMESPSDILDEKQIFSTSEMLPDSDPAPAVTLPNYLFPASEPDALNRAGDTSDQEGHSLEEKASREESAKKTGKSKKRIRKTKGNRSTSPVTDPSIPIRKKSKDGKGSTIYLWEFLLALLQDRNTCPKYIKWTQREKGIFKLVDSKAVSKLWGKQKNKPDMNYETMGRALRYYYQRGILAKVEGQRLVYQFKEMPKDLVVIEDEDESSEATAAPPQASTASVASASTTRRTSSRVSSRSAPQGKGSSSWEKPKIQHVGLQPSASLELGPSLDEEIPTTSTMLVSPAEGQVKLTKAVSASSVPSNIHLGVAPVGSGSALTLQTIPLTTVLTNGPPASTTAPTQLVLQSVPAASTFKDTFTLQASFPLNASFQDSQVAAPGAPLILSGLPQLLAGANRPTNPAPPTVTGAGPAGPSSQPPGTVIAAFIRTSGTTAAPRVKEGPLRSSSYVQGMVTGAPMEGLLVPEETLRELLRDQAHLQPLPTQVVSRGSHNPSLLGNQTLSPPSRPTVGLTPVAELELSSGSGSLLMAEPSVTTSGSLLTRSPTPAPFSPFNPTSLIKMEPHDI
Sequence of SPIB (Q01892 whole entry): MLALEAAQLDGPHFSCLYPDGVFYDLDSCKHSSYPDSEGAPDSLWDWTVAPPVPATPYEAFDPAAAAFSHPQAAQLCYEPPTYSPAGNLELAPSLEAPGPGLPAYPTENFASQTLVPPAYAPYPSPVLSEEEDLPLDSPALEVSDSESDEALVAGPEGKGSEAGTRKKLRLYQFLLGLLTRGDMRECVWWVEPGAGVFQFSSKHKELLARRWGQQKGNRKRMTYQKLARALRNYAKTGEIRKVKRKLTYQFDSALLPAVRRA
Sequence of ETV1 (P50549 whole entry): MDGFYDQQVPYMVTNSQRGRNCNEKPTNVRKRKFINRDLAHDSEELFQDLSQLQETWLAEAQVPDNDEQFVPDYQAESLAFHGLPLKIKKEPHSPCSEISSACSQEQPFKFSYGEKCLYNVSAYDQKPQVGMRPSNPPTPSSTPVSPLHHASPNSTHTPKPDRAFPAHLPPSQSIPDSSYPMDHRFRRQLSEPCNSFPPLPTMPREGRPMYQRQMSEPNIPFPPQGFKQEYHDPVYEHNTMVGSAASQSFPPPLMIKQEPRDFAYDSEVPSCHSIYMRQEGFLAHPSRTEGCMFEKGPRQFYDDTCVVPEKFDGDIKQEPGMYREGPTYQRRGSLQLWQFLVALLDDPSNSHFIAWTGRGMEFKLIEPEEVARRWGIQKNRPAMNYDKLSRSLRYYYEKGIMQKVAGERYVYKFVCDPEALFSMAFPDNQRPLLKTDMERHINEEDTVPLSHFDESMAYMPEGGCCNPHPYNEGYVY
Sequence of ELF1 (P32519 whole entry): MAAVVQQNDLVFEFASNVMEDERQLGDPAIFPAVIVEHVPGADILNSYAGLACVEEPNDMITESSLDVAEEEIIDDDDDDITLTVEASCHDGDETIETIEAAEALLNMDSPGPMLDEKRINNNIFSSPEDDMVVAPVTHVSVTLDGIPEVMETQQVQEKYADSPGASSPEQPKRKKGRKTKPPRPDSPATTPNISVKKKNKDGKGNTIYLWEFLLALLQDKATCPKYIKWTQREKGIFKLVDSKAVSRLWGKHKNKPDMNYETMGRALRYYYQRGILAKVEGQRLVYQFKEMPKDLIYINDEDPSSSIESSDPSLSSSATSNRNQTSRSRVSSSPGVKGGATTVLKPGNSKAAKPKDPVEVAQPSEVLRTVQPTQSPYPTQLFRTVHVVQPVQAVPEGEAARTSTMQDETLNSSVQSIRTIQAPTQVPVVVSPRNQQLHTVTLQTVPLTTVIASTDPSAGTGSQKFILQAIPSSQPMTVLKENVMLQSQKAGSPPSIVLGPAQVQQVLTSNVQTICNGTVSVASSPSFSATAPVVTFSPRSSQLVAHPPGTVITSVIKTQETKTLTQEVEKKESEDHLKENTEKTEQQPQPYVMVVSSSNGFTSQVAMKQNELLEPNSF
Sequence of HSF1 (Q00613 whole entry): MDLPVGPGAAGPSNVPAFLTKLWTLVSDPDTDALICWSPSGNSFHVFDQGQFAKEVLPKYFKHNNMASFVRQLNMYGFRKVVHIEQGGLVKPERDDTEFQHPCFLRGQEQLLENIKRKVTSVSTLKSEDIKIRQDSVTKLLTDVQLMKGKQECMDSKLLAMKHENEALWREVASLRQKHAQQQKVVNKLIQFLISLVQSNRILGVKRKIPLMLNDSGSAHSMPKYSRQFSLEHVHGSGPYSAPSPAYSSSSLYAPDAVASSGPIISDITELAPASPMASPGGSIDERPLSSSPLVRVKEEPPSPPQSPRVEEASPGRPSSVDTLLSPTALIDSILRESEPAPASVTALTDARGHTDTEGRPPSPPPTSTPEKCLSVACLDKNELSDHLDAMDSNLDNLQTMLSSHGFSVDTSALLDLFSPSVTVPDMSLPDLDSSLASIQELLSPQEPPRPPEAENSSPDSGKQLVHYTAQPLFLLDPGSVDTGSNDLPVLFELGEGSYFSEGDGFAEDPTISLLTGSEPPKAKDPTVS
Sequence of ETV5 (P41161 whole entry): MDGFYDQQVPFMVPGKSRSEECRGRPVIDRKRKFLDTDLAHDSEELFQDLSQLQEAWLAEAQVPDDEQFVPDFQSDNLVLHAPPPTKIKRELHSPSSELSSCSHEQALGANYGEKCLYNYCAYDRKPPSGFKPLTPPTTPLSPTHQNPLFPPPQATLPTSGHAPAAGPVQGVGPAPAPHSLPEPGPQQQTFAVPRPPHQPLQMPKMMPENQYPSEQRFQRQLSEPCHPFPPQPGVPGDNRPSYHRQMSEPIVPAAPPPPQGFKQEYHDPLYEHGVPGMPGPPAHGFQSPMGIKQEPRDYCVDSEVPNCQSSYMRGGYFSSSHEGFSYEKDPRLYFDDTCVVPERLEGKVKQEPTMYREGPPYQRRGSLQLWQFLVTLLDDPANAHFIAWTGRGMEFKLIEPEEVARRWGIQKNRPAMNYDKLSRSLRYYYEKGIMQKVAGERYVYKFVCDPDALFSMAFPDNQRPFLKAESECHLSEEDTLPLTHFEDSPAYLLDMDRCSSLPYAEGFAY

On to ATGGAC, for which the binding signal is 1.21 fold enrichment (6-mer frequency, TF over GST control) with FLI1; 1.22 fold enrichment (6-mer frequency, TF over GST control) with ELK1; 1.21 fold enrichment (6-mer frequency, TF over GST control) with GABPA; 1.16 fold enrichment (6-mer frequency, TF over GST control) with ERG; 1.26 fold enrichment (6-mer frequency, TF over GST control) with ELF1; 1.21 fold enrichment (6-mer frequency, TF over GST control) with EHF. In addition, the binding signal with SPI1 is 1.25 fold enrichment (6-mer frequency, TF over GST control); with SPIB, 1.38 fold enrichment (6-mer frequency, TF over GST control); with ELK3, 1.19 fold enrichment (6-mer frequency, TF over GST control); with FEV, 1.3 fold enrichment (6-mer frequency, TF over GST control); with ETV5, 1.3 fold enrichment (6-mer frequency, TF over GST control); with HSF1 it was 1.01 fold enrichment (6-mer frequency, TF over GST control). In addition, the binding signal was 1.34 fold enrichment (6-mer frequency, TF over GST control) with SPIC; 1.2 fold enrichment (6-mer frequency, TF over GST control) in the assay with ELF4; 1.17 fold enrichment (6-mer frequency, TF over GST control) with ELK4; 1.33 fold enrichment (6-mer frequency, TF over GST control) with ETV2; 1.42 fold enrichment (6-mer frequency, TF over GST control) with ELF3; 1.18 fold enrichment (6-mer frequency, TF over GST control) in the assay with ETV1.
